Assay results from PubChem BioAssay (NCATS).
Inconclusive results are not listed. Activity calls are given as the source filed them. Calls follow the shape of the dose curve; as a rule, active = well fitted cell-killing curve with a large enough effect; inconclusive = small, poorly fitted or top-dose-only effect, or effect the other way; inactive = flat fitted curve, though single readings scatter.

Experiments:
Assay in all cases: Primary qHTS to identify gynecologic anti-cancer compounds using libraries of approved drugs and bioactive compounds (AID 1345084); also: nearly all actives have a fitted effect of over 55% in size
Settings in all cases: Gynecologic cancer cell panel viability, ATPlite luminescence, 48 h; series mostly up to 57.5 µM
[1] = tested on: PA-1
Summary of the method: (§1)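 In this quantitative HTS, cell killing is estimated from loss of ATP-dependent luciferase light. Cells see five compound concentrations over a 48 h exposure.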

[2] = tested on: SKOV3
Summary of the method: as §1

[3] = tested on: Tov-21-G
Summary of the method: as §1

[4] = tested on: Tov112D
Summary of the method: as §1
% is scaled to controls: 0 for no effect and ±100 for the full control effect.

NCC(CNc1nc(Nc2cccc(NC(=O)N3CCCC3)c2)ncc1I)C(=O)c1cccs1 (configuration not stated)
inactive: Potency [1] | Potency [2] | Potency [3] | Potency [4]

CCOC(=O)C1=Cc2ccc(C(F)(F)C(F)(F)F)cc2N=C(N)C1
inactive: Potency [1] | Potency [2] | Potency [3] | Potency [4]

CC1(C)CC[C@]2(C(=O)O)[C@H](O)C[C@]3(C)C(=CCC4[C@@]5(C)CC[C@H](O[C@@H]6O[C@H](CO[C@@H]7OC[C@H](O)[C@H](O)[C@H]7O[C@@H]7OC[C@H](O)[C@H](O)[C@H]7O)[C@@H](O)[C@H](O)[C@H]6O)C(C)(C)C5CC[C@]43C)[C@@H]2C1 (some centres not stated)
inactive: activity change, negative = cytotoxicity [1] 4.95% [at 11.6 µM] | activity change, negative = cytotoxicity [2] 13.8% [at 11.6 µM] | activity change, negative = cytotoxicity [3] 4.39% [at 11.6 µM] | activity change, negative = cytotoxicity [4] 15.2% [at 11.6 µM]

O=c1[nH]cnc2c([C@@H]3N[C@H](CO)[C@@H](O)[C@H]3O)c[nH]c12
inactive: Potency [1] | Potency [2] | Potency [3] | Potency [4]

NS(=O)(=O)c1ccc(N2N=C(c3ccccc3)CC2c2ccccc2)cc1 (configuration not stated)
inactive: Potency [1] | Potency [2] | Potency [3] | Potency [4]

CC(=O)O[C@H]1C[C@H](OC(C)=O)[C@]2(C)[C@H](CC[C@@]34O[C@@H]3C3=C(C)C(=O)O[C@@H]3C[C@H]42)C1(C)C
inactive: Potency [1] | Potency [2] | Potency [3] | Potency [4]

C#CCNCc1cc2cc(OCc3ccccc3)ccc2[nH]1
inactive: Potency [1] | Potency [2] | Potency [3] | Potency [4]

C=C(C(=O)OC)[C@@H]1CC=C2C=CC(=O)[C@H](C)[C@@]2(C)C1
inactive: Potency [1] | Potency [2] | Potency [3] | Potency [4]
